{"source": "PubChem BioAssay AID720519", "about": "(National Center for Advancing Translational Sciences (NCATS), 2013)", "experiment": "qHTS for Inhibitors of Cell Surface uPA Generation: Confirmatory Assay for Cherry-picked Compounds", "how_it_was_run": "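RAW 264.7 cells at 4000/well, incubated overnight, then treated with compounds. After 24 h at 37 C, viability was read by ATPlite luminescence. An increase in signal indicates blocked uPA-dependent LF entry.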", "note": "Records with an inconclusive call do not appear. Entries that show only a call come without a potency. Active and inactive are the calls of the source. Calls follow the shape of the dose curve; as a rule, active = well fitted activation curve with a large enough effect; inconclusive = small, poorly fitted or top-dose-only effect; inactive = flat fitted curve, though single readings scatter. Potency is read from the fitted curve at half-maximal effect.", "data": [{"molecule": "O=C(NCc1ccc(F)cc1)c1cc(S(=O)(=O)N2CCCCC2)ccc1N1CCOCC1", "values": [{"measurement": "Potency", "result": "inactive"}]}, {"molecule": "O=C1[C@H]2[C@@H](c3ccc(F)cc3)N3C(=O)N(c4cccc(F)c4)C(=O)[C@@]3(Cc3ccc(Cl)cc3)[C@H]2C(=O)N1C1CCCCC1", "values": [{"measurement": "Potency", "result": "inactive"}]}, {"molecule": "O=[N+]([O-])c1ccc(SCc2ccncc2)nc1", "values": [{"measurement": "Potency", "result": "inactive"}]}, {"molecule": "CSc1nc(N)nc2c1ncn2CC(=O)NCC1CCCO1", "note": "(stereo not given)", "values": [{"measurement": "Potency", "result": "inactive"}]}, {"molecule": "CC(=O)c1ccc(N2CCN(C(=S)NCc3ccco3)CC2)cc1", "values": [{"measurement": "Potency", "result": "inactive"}]}, {"molecule": "COc1ccccc1CNC(=O)CCn1c(=O)oc2ccccc21", "values": [{"measurement": "Potency", "result": "inactive"}]}, {"molecule": "CCc1ccc(NCc2nc(-c3ccccc3)no2)cc1", "values": [{"measurement": "Potency", "result": "inactive"}]}, {"molecule": "CCc1ccc(N2CC(C(=O)Nc3ccc4c(c3)OCO4)CC2=O)cc1", "note": "(stereo not given)", "values": [{"measurement": "Potency", "result": "inactive"}]}, {"molecule": "Cc1cc(C)n(-c2cc(C(=O)O)cc(C(=O)O)c2)n1", "values": [{"measurement": "Potency", "result": "inactive"}]}, {"molecule": "CC(=O)Nc1c2c(nn1-c1cccc(C)c1)CSC2", "values": [{"measurement": "Potency", "result": "inactive"}]}, {"molecule": "Cc1ccc2oc(=O)c3cnn(CC(=O)Nc4ccccc4N4CCN(C)CC4)c3c2c1", "values": [{"measurement": "Potency", "result": "9.27 µM (active)"}]}, {"molecule": "Cc1ccsc1/C=C(\\C#N)C(=O)NC1CCS(=O)(=O)C1", "note": "(stereo not given)", "values": [{"measurement": "Potency", "result": "inactive"}]}, {"molecule": "Cc1ccc(S(=O)(=O)N2CCOCC2)cc1C(=O)OC1CCOC1=O", "note": "(stereo not given)", "values": [{"measurement": "Potency", "result": "inactive"}]}, {"molecule": "Cc1ccc(NC(=O)CCCn2c(=S)[nH]c3ccsc3c2=O)cc1C", "values": [{"measurement": "Potency", "result": "inactive"}]}, {"molecule": "COc1ccc(CCNC(=O)CSc2nc(N)c3c(C)c(C)oc3n2)cc1OC", "values": [{"measurement": "Potency", "result": "inactive"}]}, {"molecule": "O=C(CSC1=NS(=O)(=O)c2ccccc2N1)Nc1nccs1", "values": [{"measurement": "Potency", "result": "inactive"}]}, {"molecule": "Cc1ccccc1NC(=O)N1CCN(c2ncccn2)CC1", "values": [{"measurement": "Potency", "result": "inactive"}]}, {"molecule": "CC(OC(=O)c1cccc(-n2cnnn2)c1)C(=O)Nc1ccc(F)c(F)c1F", "note": "(stereo not given)", "values": [{"measurement": "Potency", "result": "inactive"}]}, {"molecule": "CCOC(=O)c1cc(-c2ccccc2C)n(CC2CC(c3ccc(OC)cc3)=NO2)n1", "note": "(stereo not given)", "values": [{"measurement": "Potency", "result": "inactive"}]}, {"molecule": "CCOC(=O)C1=C(CN2CCN(C(=O)c3ccco3)CC2)NC(=O)NC1c1ccccc1", "note": "(stereo not given)", "values": [{"measurement": "Potency", "result": "inactive"}]}, {"molecule": "O=C(/C=C/c1cccc(Oc2ccccc2)c1)N1CCOCC1", "values": [{"measurement": "Potency", "result": "inactive"}]}, {"molecule": "Cc1ccc(-n2ncc(C(=O)NC3CC3)c2C2CCN(C(=O)OC(C)(C)C)CC2)cc1", "values": [{"measurement": "Potency", "result": "inactive"}]}, {"molecule": "O=C(N/N=C/c1cccs1)c1ccco1", "values": [{"measurement": "Potency", "result": "inactive"}]}, {"molecule": "Cc1ccc(Cl)c(N/C=C/C(=O)c2ccccc2)c1", "values": [{"measurement": "Potency", "result": "inactive"}]}, {"molecule": "O=C(COC(=O)/C=C/c1cccc(F)c1)Nc1ccccc1", "values": [{"measurement": "Potency", "result": "inactive"}]}, {"molecule": "CCN(C1CCS(=O)(=O)C1)S(=O)(=O)c1ccc2ccccc2c1", "note": "(stereo not given)", "values": [{"measurement": "Potency", "result": "inactive"}]}, {"molecule": "O=C(Nc1cccc(C2=NCCN2)c1)Nc1cccc(C2=NCCN2)c1", "values": [{"measurement": "Potency", "result": "inactive"}]}, {"molecule": "CC(C)(C)n1ncc2c(=O)n(Cc3ccc(Cl)cc3)cnc21", "values": [{"measurement": "Potency", "result": "inactive"}]}, {"molecule": "Cc1ccc(C)c(S(=O)(=O)Nc2ccccc2C(=O)Nc2cc(C)on2)c1", "values": [{"measurement": "Potency", "result": "inactive"}]}, {"molecule": "O=S(=O)(NCCc1ccccc1F)c1cccc(S(=O)(=O)N2CCOCC2)c1", "values": [{"measurement": "Potency", "result": "inactive"}]}]}
